High-throughput results: PubChem, Broad Institute
T cruzi growth-1: blocks T. cruzi growth in NIH3T3 culture | T. cruzi beta-gal in NIH3T3, GalScreen luminescence, 90 h | inhibition, % at 8.34 µM | actives 5.9% (n = 77,000);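 active means mean inhibition above about 93%, with at least 55% of replicates each passing it, limit read from the data, passing the limit was not always enough; inconclusive means only one of those two conditions holds; inactive means neither condition holds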
C diff HTS: inhibitors of Clostridium difficile growth | actives 0.25% (n = 86,000) | growth activity, negative = inhibition, % at 16 µg/mL (by protocol) | Clostridium difficile clinical isolate growth, OD600, 24 h; hits give low values;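 active means mean growth activity at or below -80% and every replicate also at or below -80%; inconclusive means mean at or below -80% but some replicate above -80%; inactive means mean growth activity above -80%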;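 further: 0% = DMSO wells and -100% = levofloxacin 16 µg/mL wells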
Pf Dd2 growth: blocks growth of Plasmodium falciparum Dd2 parasites. actives 2.3% (n = 94,000). activity change, % at 10 µM. P. falciparum Dd2 growth, SYBR Green, 72 h; hits give low values; in the data active means activity change below about -80%; inconclusive means no clear call, values can overlap the other calls
T cruzi growth-2: blocks T. cruzi growth in NIH3T3 host cells. shares compounds with T cruzi growth-1. inhibition, % at 8.35 µM. actives 72% (n = 5,600). T. cruzi beta-gal in NIH3T3, GalScreen luminescence, 90 h;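 active means mean replicate inhibition above about 95% and at least 55% of replicates individually reaching it, limit read from the data; inconclusive means only one of the two criteria is met; inactive means neither criterion is met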
T cruzi growth-3: Trypanosoma cruzi proliferation inhibition. shares compounds with T cruzi growth-1. T. cruzi beta-gal in NIH3T3, GalScreen luminescence, 90 h. inhibition, % at 2.09 µM. actives 21% (n = 5,600). AID 651740;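 active means mean inhibition above about 95%, with at least 55% of replicates also reaching it, limit read from the data; inconclusive means meets just one of the two conditions; inactive means meets neither condition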;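 further: plate controls were neutral control median for no effect and positive control median for full effect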
NIH3T3 tox: NIH/3T3 (mouse) viability loss; shares compounds with T cruzi growth-1; NIH/3T3 viability, CellTiter-Glo ATP luminescence, 90 h; cytotoxicity (signal decrease), % at 8.35 µM; actives 14% (n = 5,600); AID 651742;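 active means mean signal decrease across replicates above about 35% based on untreated-well scatter, with enough replicates individually passing, limit read from the data; inconclusive means no rule stated though some were filed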;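 further: 0% = median of neutral control wells and 100% = median of positive control wells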
NIH3T3 tox 2: NIH/3T3 (mouse) viability loss | shares compounds with T cruzi growth-1 | AID 651744 | inhibition, % at 24.9 µM | NIH/3T3 viability, CellTiter-Glo ATP luminescence, 90 h | actives 56% (n = 5,600);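 active means mean loss of cell viability signal at or above a set limit, and enough replicates individually reaching it; inconclusive means meets only the mean limit or only the replicate share; inactive means meets neither condition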;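 further: 0% = median of neutral control wells and 100% = median of positive control wells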
* marks the source's active call; other numbers are inactive results; ! = not confirmed by another sample. Hits are enriched below; roughly 6.8% of the tested compounds scored in any of these assays.

CCCC#Cc1ccc2c(c1)O[C@@H](CN(C)C)[C@H](C)CN([C@H](C)CO)S2(=O)=O was read as T cruzi growth-1 67.0, C diff HTS 2.3 and Pf Dd2 growth -46.7.
`C[C@H](CO)N1C[C@H](C)[C@H](CN(C)C(=O)Nc2cccc3ccccc23)Oc2ccc(NC(=O)Nc3cccc4ccccc34)cc2C1=O` gave T cruzi growth-1 8.6, C diff HTS -1.6 and Pf Dd2 growth -33.2.
O=C(c1ccccc1F)N1CC[C@@H]2[C@H](CO)Nc3ccc(-c4ccccc4)cc3[C@@H]21 was read as T cruzi growth-1 81.0, C diff HTS -1.1 and Pf Dd2 growth 26.4.
`COc1ccc(S(=O)(=O)Nc2cccc3c2O[C@@H](CN(C)S(=O)(=O)c2cccs2)[C@@H](C)CN([C@@H](C)CO)C3=O)cc1` gave T cruzi growth-1 15.9, C diff HTS -4.8 and Pf Dd2 growth -8.6.
CCCNC(=O)Nc1ccc2c(c1)C(=O)N(C)C[C@@H](OC)[C@@H](C)CN(C(=O)C1CCCCC1)[C@H](C)CO2 was read as T cruzi growth-1 -32.1, C diff HTS -2.6 and Pf Dd2 growth 14.9.
Screening C[C@H](CO)N1C[C@H](C)[C@H](CN(C)C(=O)Cc2ccncc2)Oc2ncc(C#Cc3ccccc3F)cc2C1=O returned T cruzi growth-1 63.1, C diff HTS 1.8 and Pf Dd2 growth -43.1.
Screening C[C@H](CO)N1C[C@H](C)[C@@H](CN(C)C(=O)CN(C)C)Oc2cc(C#CCC3CCCC3)ccc2S1(=O)=O returned T cruzi growth-1 121.7, C diff HTS -1.8 and Pf Dd2 growth -70.8.
For COC(=O)C[C@@H]1CC[C@H]2[C@@H](COc3ccc(NC(=O)c4ccc(F)cc4)cc3C(=O)N2C)O1 the results were T cruzi growth-1 -4.6, C diff HTS -1.4 and Pf Dd2 growth -13.0.
CC(C)C#Cc1cnc2c(c1)C(=O)N([C@@H](C)CO)C[C@H](C)[C@@H](CN(C)C(=O)CCN1CCCCC1)O2 was read as T cruzi growth-1 15.8 and C diff HTS 1.0.
Screening Cc1noc(C)c1NC(=O)N(C)C[C@H]1Oc2ccc(NC(=O)NC3CCCCC3)cc2C(=O)N([C@H](C)CO)C[C@H]1C returned T cruzi growth-1 85.1, C diff HTS -1.0 and Pf Dd2 growth 31.7.
C[C@@H]1CN([C@H](C)CO)C(=O)c2cc(NS(=O)(=O)c3ccc(Cl)cc3)ccc2O[C@@H](C)CCCCO[C@@H]1CN(C)S(=O)(=O)c1ccccc1 was read as T cruzi growth-1 118.1*, C diff HTS -2.8, Pf Dd2 growth -64.4, T cruzi growth-2 104.0*, T cruzi growth-3 92.6, NIH3T3 tox -27.2 and NIH3T3 tox 2 22.0.
`O=C(C[C@H]1CC[C@@H]2[C@H](COC[C@@H](O)CN2Cc2cccc(Cl)c2)O1)NCC1CCCCC1` gave T cruzi growth-1 111.3*, C diff HTS 0.4, T cruzi growth-2 50.7, T cruzi growth-3 -22.5, NIH3T3 tox 5.3 and NIH3T3 tox 2 -6.4.
C[C@@H]1CN([C@H](C)CO)C(=O)c2cccc(NC(=O)C3CCCCC3)c2O[C@@H]1CN(C)C(=O)Nc1cccc2ccccc12 was read as T cruzi growth-1 20.0, C diff HTS -3.1 and Pf Dd2 growth -52.5.
`C[C@H](CO)N1C[C@H](C)[C@@H](CN(C)C(=O)Cc2ccncc2)Oc2cc(C3=CCCCC3)ccc2S1(=O)=O` gave T cruzi growth-1 88.3, C diff HTS 2.7 and Pf Dd2 growth -77.2.
Screening C[C@H](CO)N1C[C@H](C)[C@@H](CN(C)S(C)(=O)=O)Oc2ncc(C#Cc3ccccc3F)cc2C1=O returned T cruzi growth-1 -7.9, C diff HTS -4.6 and Pf Dd2 growth 6.9.
`C/C=C/c1ccc2c(c1)O[C@H](CN(C)C(=O)c1ccncc1)[C@@H](C)CN([C@H](C)CO)S2(=O)=O` gave T cruzi growth-1 60.6, C diff HTS 1.8 and Pf Dd2 growth 4.2.
Screening C[C@H](CO)N1C[C@H](C)[C@H](CN(C)S(=O)(=O)c2ccc(C#N)cc2)OCc2ccccc2-c2ccccc2C1=O returned T cruzi growth-1 -2.7 and Pf Dd2 growth -14.2.
For OC[C@@H]1[C@H](c2ccc(-c3ccccc3F)cc2)[C@@H]2CN(Cc3cncnc3)CCCCN12 the results were T cruzi growth-1 110.1*, C diff HTS -8.7, Pf Dd2 growth 13.1, T cruzi growth-2 87.6, T cruzi growth-3 82.3, NIH3T3 tox -19.6 and NIH3T3 tox 2 49.6*.
For C[C@@H]1CCCCO[C@@H](CN(C)Cc2ccc(Cl)c(Cl)c2)[C@H](C)CN([C@@H](C)CO)C(=O)c2cc(NC(=O)Nc3cccc4ccccc34)ccc2O1 the results were T cruzi growth-1 125.5*, C diff HTS -1.9, Pf Dd2 growth -48.2, T cruzi growth-2 109.9*, T cruzi growth-3 112.0*, NIH3T3 tox 16.5 and NIH3T3 tox 2 1.1.
CN(C)c1ccc2c(c1)[C@H]1C[C@H](CC(=O)NCc3ccc(Oc4ccccc4)cc3)O[C@H](CO)[C@H]1O2 was read as T cruzi growth-1 134.6*, C diff HTS -2.5, Pf Dd2 growth -90.3*, T cruzi growth-2 76.2, T cruzi growth-3 32.2, NIH3T3 tox -9.0 and NIH3T3 tox 2 55.6*.
O=C(NC1CCCCC1)N1CC(=O)N2[C@@H](CO)[C@@H](c3ccc(-c4ccccc4)cc3)[C@@H]2C1 was read as C diff HTS -6.4 and Pf Dd2 growth -21.0.
`COc1ccc(S(=O)(=O)N(C)C[C@H]2OCCCC[C@@H](C)Oc3ccc(NC(=O)Nc4cccc5ccccc45)cc3C(=O)N([C@@H](C)CO)C[C@@H]2C)cc1` gave T cruzi growth-1 79.1, C diff HTS 2.9 and Pf Dd2 growth -70.1.
`CO[C@H](CN(C)C(=O)Nc1ccc(F)cc1)[C@H](C)CN(Cc1ccccc1Cl)[C@H](C)CO` gave T cruzi growth-1 -33.8 and Pf Dd2 growth -22.8.
Screening O=C(C[C@H]1CC[C@H](NS(=O)(=O)c2ccc(F)cc2)[C@H](CO)O1)NCCc1ccncc1 returned T cruzi growth-1 -0.2, C diff HTS 1.6 and Pf Dd2 growth 24.1.
C[C@@H](NC(=O)C[C@@H]1CC[C@H]2[C@@H](COC[C@H](O)CN2C(=O)Nc2cc(Cl)cc(Cl)c2)O1)c1ccccc1 was read as T cruzi growth-1 100.3*, Pf Dd2 growth -2.0, T cruzi growth-2 103.8*, T cruzi growth-3 90.5, NIH3T3 tox 30.3 and NIH3T3 tox 2 52.3*.
C[C@@H]1CN([C@@H](C)CO)C(=O)c2c(c3ccccc3n2C)-c2ccccc2CO[C@H]1CN(C)C(=O)Nc1ccc2c(c1)OCO2 was read as T cruzi growth-1 105.4*, C diff HTS -1.3, Pf Dd2 growth -82.4*, T cruzi growth-2 85.2, T cruzi growth-3 33.3, NIH3T3 tox 13.4 and NIH3T3 tox 2 15.3.
Screening CCC(=O)N1CCCCN2[C@H](CO)[C@H](c3ccc(C#Cc4cccnc4)cc3)[C@@H]2C1 returned T cruzi growth-1 86.9, C diff HTS -7.3 and Pf Dd2 growth 0.3.
C[C@H](CO)N1C[C@H](C)[C@H](CN(C)Cc2ccc(C(F)(F)F)cc2)OCc2cn(nn2)CCCC1=O was read as T cruzi growth-1 inconclusive, C diff HTS 9.0, Pf Dd2 growth -17.4, T cruzi growth-2 63.7, T cruzi growth-3 -7.9, NIH3T3 tox 0.7 and NIH3T3 tox 2 4.5.
